This note sets out measurements from the supplement of paper PMC8007513.

The test system of this assay is Trichoderma virens ATCC 9645. Kind of assay: growth yield (OD600) relative to untreated control; higher = less growth inhibition. As to conditions: compound concentration: 100 uM. A digest of the protocol:
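For each 96-well plate, 100 μl aliquots were prepared with Trichoderma virens ATCC 9645 spores suspended at 15,000 spores ml^−1 in potato dextrose broth. The spores had been harvested from potato dextrose agar plates after 7 days. Library compounds were present at 100 μM final, some wells also receiving a biocide at 200 ng ml^−1, and plates were grown at 30 °C with OD600 read on a BioTek EL800 at 40 h and 72 h. Reported growth, relative to the control lacking both agents, is the mean of duplicate screens.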

Molecules are shown by their SMILES. Where a name gives a salt, the structure may show the parent alone. ± gives the standard error. The campaign covered roughly 1,300 compounds. About 75 (6%) showed an effect of 50% or more. This is one part of a sample in which strong results are shown more often than they occur.

The compound `Cc1cc(C2CCCCC2)n(O)c(=O)c1` [Ciclopirox ethanolamine] showed a growth yield (40 h) of 1.27 ± 1.3% and a growth yield (72 h) of 1.15 ± 1.1%.

The compound `CC(C)(C)NC[C@H](O)COc1ccccc1C1CCCC1` [Penbutolol sulfate] had a growth yield (40 h) of 109 ± 6.2% and a growth yield (72 h) of 110 ± 5.1%.

`CNCC[C@@H](Oc1cccc2ccccc12)c1cccs1` [(R)-Duloxetine hydrochloride] returned a growth yield (40 h) of 99.1 ± 2.9% and a growth yield (72 h) of 107 ± 3.1%.

As for `CCOC(=O)[C@@](C)(N)Cc1ccc(O)c(O)c1` [Methyldopate hydrochloride], the growth yield reads like this: (40 h) 104 ± 5.2%; (72 h) 97.85 ± 0.94%.

With `CC(=O)CC(c1ccccc1)c1c(O)c2ccccc2oc1=O` (stereo unspecified) [Warfarin], the growth yield is, setting by setting: (40 h) 90.9 ± 3.5%; (72 h) 89.1 ± 4%.

`NS(=O)(=O)Cc1noc2ccccc12` [Zonisamide]: the growth yield is 104.5 ± 0.95% (40 h) and 98.8 ± 1.9% (72 h).

For `CC(C)(CO)C(O)C(=O)NCCCO` (stereo unspecified) [Panthenol (D)], the growth yield reads like this: (40 h) 100 ± 4.5%; (72 h) 98.1 ± 3%.

Turning to `COC(=O)[C@H](c1ccccc1Cl)N1CCc2sccc2C1` [Clopidogrel], the growth yield worked out at 76.9 ± 1.6% (40 h) and 82 ± 1.1% (72 h).

Take `COC(=O)C1=C(C)NC(C)=C(C(=O)OCC(C)C)C1c1ccccc1[N+](=O)[O-]` (stereo unspecified) [Nisoldipine]: the growth yield turned out to be 25.6 ± 0.48% (40 h) and 23.9 ± 2.3% (72 h).

On to `OC(CNCC(O)C1CCc2cc(F)ccc2O1)C1CCc2cc(F)ccc2O1` (stereo unspecified) [Nebivolol hydrochloride], for which the growth yield stood at 95 ± 16% (40 h) and 114 ± 14% (72 h).

For `C[N+](C)(CCOc1ccccc1)Cc1ccccc1.O=C([O-])c1cc2ccccc2cc1O` [Bephenium hydroxynaphthoate], the growth yield reads like this: (40 h) 73.2 ± 1.1%; (72 h) 79.6 ± 2.2%.

Consider `CN(C)CCCO[C@@H]1[C@H]2OC(C)(C)O[C@H]2O[C@@H]1[C@H](O)CO` [Amiprilose hydrochloride], for which the growth yield is, setting by setting: (40 h) 100.5 ± 0.79%; (72 h) 101.6 ± 0.73%.

As to `O=C(O)c1cn(-c2ccc(F)cc2)c2cc(N3CCNCC3)c(F)cc2c1=O` [Sarafloxacin], the growth yield is 101 ± 4.1% (40 h) and 97 ± 2.4% (72 h).

As to `CN(c1nccc(=O)[nH]1)C1CCN(c2nc3ccccc3n2Cc2ccc(F)cc2)CC1` [Mizolastine], the growth yield worked out at 94.5 ± 2.4% (40 h) and 96 ± 2.6% (72 h).

Turning to `Cc1cc(CC(=O)O)n(C)c1C(=O)c1ccc(Cl)cc1` [Zomepirac sodium salt], the growth yield runs as follows: (40 h) 93.7 ± 5.7%; (72 h) 88 ± 3.9%.

In the case of `Clc1ccc(COC(Cn2ccnc2)c2ccc(Cl)cc2Cl)c(Cl)c1` (stereo unspecified) [Miconazole], the growth yield worked out at 1.43 ± 1.1% (40 h) and 1.47 ± 0.63% (72 h).

As for `Cc1cc(/C=C/c2ccc3cc(N(C)C)ccc3[n+]2C)c(C)n1-c1ccccc1` [Pyrvinium pamoate], the growth yield reads like this: (40 h) 124 ± 20%; (72 h) 114 ± 12%.

In the case of `Cc1cnc(C(=O)NCCc2ccc(S(=O)(=O)NC(=O)NC3CCCCC3)cc2)cn1` [Glipizide], the growth yield (40 h) amounted to 103.7 ± 0.48% and the growth yield (72 h) was 104.3 ± 0.52%.

Consider `Clc1ccc(COC(Cn2ccnc2)c2ccc(Cl)cc2Cl)cc1` (stereo unspecified) [Econazole nitrate], for which the growth yield is 2.22 ± 0.64% (40 h) and 1.78 ± 0.52% (72 h).

On to `C[C@@H]1C[C@H]2[C@@H]3C[C@H](F)C4=CC(=O)C=C[C@]4(C)[C@@]3(Cl)[C@@H](O)C[C@]2(C)[C@H]1C(=O)COC(=O)C(C)(C)C` [Clocortolone pivalate], for which the growth yield by setting is: (40 h) 107 ± 4%; (72 h) 100 ± 5.7%.

For the compound `CCC(C)n1ncn(-c2ccc(N3CCN(c4ccc(OCC5COC(Cn6cncn6)(c6ccc(Cl)cc6Cl)O5)cc4)CC3)cc2)c1=O` (stereo unspecified) [Itraconazole], the growth yield stood at 4.77 ± 2.2% (40 h) and 13.2% (72 h).

In the case of `COc1cc(N)c(Cl)cc1C(=O)NC1CCN(CCCOc2ccc(F)cc2)CC1OC` (stereo unspecified) [Cisapride], the growth yield came out at 108% (40 h) and 109% (72 h).

As to `COc1ccccc1N1CCN(CC(O)COc2cccc3ccccc23)CC1` (stereo unspecified) [Naftopidil dihydrochloride], the growth yield was determined as 97.4 ± 1.1% (40 h) and 110.22 ± 0.1% (72 h).

Turning to `CN(C)CCN(Cc1ccc(Cl)cc1)c1ccccn1` [Chloropyramine hydrochloride], the growth yield is, setting by setting: (40 h) 98.8 ± 1.9%; (72 h) 96.2 ± 2.6%.

For the compound `O=C(O[C@@H]1C[C@@H]2C[C@H]3C[C@H](C1)N2CC3=O)c1c[nH]c2ccccc12` [Dolasetron mesilate], the growth yield (40 h) was found to be 106 ± 3.3% and the growth yield (72 h) came to 104 ± 1.9%.

In the case of `C#C[C@]1(O)CC[C@H]2[C@@H]3CCC4=Cc5oncc5C[C@]4(C)[C@H]3CC[C@@]21C` [Danazol], the growth yield reads like this: (40 h) 83.39 ± 0.79%; (72 h) 87.15 ± 0.32%.

`COc1c(O[C@@H]2O[C@H](CO)[C@@H](O)[C@H](O)[C@H]2O)cc2c(c1OC)-c1ccc(SC)c(=O)cc1[C@@H](NC(C)=O)CC2` [Thiocolchicoside]: the growth yield is 101 ± 1.4% (40 h) and 103 ± 2.2% (72 h).

In the case of `COc1cc(C)nc(-n2nc(C)cc2OC)n1` [Epirizole], the growth yield is, setting by setting: (40 h) 111 ± 3.8%; (72 h) 109 ± 3.8%.

`CC(=O)N[C@@H](CC(C)C)C(=O)O` [N-Acetyl-L-leucine]: the growth yield by setting is: (40 h) 103 ± 3%; (72 h) 103 ± 2.7%.

On to `O=C1NCCN1CCN1CCC(c2cn(-c3ccc(F)cc3)c3ccc(Cl)cc23)CC1` [Sertindole], for which the growth yield is, setting by setting: (40 h) 34.5 ± 20%; (72 h) 111 ± 2.4%.

`Oc1c(I)cc(Cl)c2cccnc12` [Clioquinol] gave a growth yield (40 h) of 18.3 ± 7.8% and a growth yield (72 h) of 12.9 ± 5.3%.

On to `CN(C)CCOC(c1ccccc1)c1ccccc1` [Diphenhydramine hydrochloride], for which the growth yield (40 h) was 99.9 ± 5.2% and the growth yield (72 h) was 99.4 ± 3.1%.

Consider `CCOc1ccccc1OCC1CNCCO1` (stereo not drawn) [Viloxazine hydrochloride], for which the growth yield reads like this: (40 h) 99.6 ± 1.8%; (72 h) 96.4 ± 1.4%.
